Hits are enriched below; roughly 0.5% of the tested compounds scored in any of these assays.
TRPML1 agonist: qHTS for Agonists of the Human Mucolipin Transient Receptor Potential 1 (TRPML1); hit rate 0.12% among 410,000; TRPML1-expressing cells, Ca2+ dye fluorescence, FDSS; AID 624414, 2012; activation, % (test concentration not listed); Mucolipin-1 (Homo sapiens), Q9GZU1; in the data active means activation above about 50%; inconclusive means mostly about 30% to 49%; further: 0% is about no effect
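In this qHTS format, compounds were pin-transferred onto Ca8-dye-loaded TRPML1-DL cells induced with Tet overnight, and intracellular Ca2+ fluorescence was recorded kinetically for 110 s after a 10 s baseline. A subsequent 4uM final 54-4 (EC80) addition followed by a second 110 s read served as the antagonist phase.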
TRPML1 blocker: qHTS for Inhibitors of the Human Mucolipin Transient Receptor Potential 1 (TRPML1); TRPML1-inducible cells, Ca2+ dye fluorescence, FDSS; stronger effect = lower value; inhibition of EC80 agonist-evoked calcium signal; hit rate 0.02% among 390,000; Mucolipin-1 (Homo sapiens), Q9GZU1; activity change, negative = inhibition, % (test concentration not listed); in the data active means activity change below about -50%; inconclusive means between about -30% and that limit;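 further: stimulus is agonist 54-4 at its EC80 concentration; on the % scale 0 is the no-effect control and ±100 the full control effect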
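TRPML1-DL cells, Tet-induced overnight (~16 h, 37 °C) at 1,500 cells/well, were loaded with Ca8 no-wash dye plus quencher for 45-90 min at room temperature. Compounds were pinned during FDSS kinetic reading; agonist 54-4 at EC80 (4 uM final) then added.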
RGS4 inh: Inhibitors of Regulator of G Protein Signaling (RGS) 4: qHTS; Regulator of G-protein signaling 4 (Homo sapiens), P49798; Transcreener GDP fluorescence polarization, RGS4-accelerated GTP hydrolysis; Potency, µM (highest dose often 114 µM), for the others: at the highest dose activity change, negative = inhibition, most hits filed as inhibitors; hit rate 0.039% among 390,000; AID 504845, 2011; further: potency means the concentration at half of the fitted maximal effect; on the % scale 0 is the no-effect control and ±100 the full control effect; nearly all actives have a fitted effect of over 75% in size
Target sequence (P49798 whole entry, looked up): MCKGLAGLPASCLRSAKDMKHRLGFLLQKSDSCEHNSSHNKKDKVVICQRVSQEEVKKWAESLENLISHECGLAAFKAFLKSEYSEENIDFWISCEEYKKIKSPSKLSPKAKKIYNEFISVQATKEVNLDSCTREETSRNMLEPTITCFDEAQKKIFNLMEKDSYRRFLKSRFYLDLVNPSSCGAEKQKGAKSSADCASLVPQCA
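MLSMR compounds (23 nl, pin-transferred) preincubated 10 min at room temperature with a 500nM (2x) first reagent, then RGS4 at 900nM (2x) plus Transcreener GDP mix added; fluorescence polarization (620/688 nm) read before and after 90 min at 30 °C.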
A-T KAP1 phos: qHTS Assay for Identifying a Potential Treatment of Ataxia-Telangiectasia; F2112 A-T fibroblasts, KAP-1 phosphorylation AlphaLISA; neocarzinostatin DNA damage 30 min before lysis; Potency, µM (titrated, usually from 57.5 µM), for inactives: at the top dose activation, hits mostly activators; hit rate 0.19% among 320,000; further: potency means the concentration at half of the fitted maximal effect; % of control where 0% means no effect; nearly all actives have a fitted effect of over 45% in size
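hTERT-immortalized A-T patient fibroblasts (F2112), 500 cells/well in OPTI-MEM, 1% FBS, got compounds for 60 min, then NCS for 30 min at 37C. Lysates were then assayed for phospho-KAP-1 by AlphaLISA (anti-pKAP1 donor, anti-KAP1 acceptor beads), 6 hr at 25C.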
TRPV1 ag: HTS Assay for Compounds that Act as Agonists of the Vanilloid Receptor 1. AID 540275, 2011. Transient receptor potential cation channel subfamily V member 1 (Homo sapiens), Q8NER1. TRPV1-expressing cells, Fluo-8 calcium influx, agonist mode. activation, % at 8.33 µM. hit rate 0.19% among 320,000; in the data active means activation above about 80%; inconclusive means between about 30% and that limit; further: 0% is about no effect
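TRPV1-expressing cells were cultured overnight at 35.5C and loaded with Fluo-8 calcium dye for 40 to 90 min at room temperature. After a 10 s baseline, compound was added and calcium influx was read kinetically for 3 min (ex 480/em 520 nm).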
TRPV1 potentiator: HTS Assay for Compounds that Act as Potentiators of the Vanilloid Receptor 1; AID 540277, 2011; TRPV1-expressing cells, Fluo-8 calcium influx, capsaicin EC20 potentiation; hit rate 0.02% among 320,000; Transient receptor potential cation channel subfamily V member 1 (Homo sapiens), Q8NER1; potentiation, % at 8.33 µM; in the data active means potentiation above about 80%; inconclusive means between about 30% and that limit; further: 0% is about no effect
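Cells expressing TRPV1 were dye-loaded with Fluo-8 and read kinetically: 10 s baseline, 3 min after compound (agonist portion), then 2 min after EC20 capsaicin (allosteric enhancer portion). Calcium-bound dye fluorescence at 480/520 nm.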
* hit, by the source's call; u = inconclusive; x = no result shown; [ ] = dose if it differs, or a comment. Unless noted, the call rests on the fitted dose curve; in most records, active means well fitted curve in the direction sought with a large enough effect; inconclusive means small, poorly fitted or top-dose-only effect, or another doubt; inactive means no such curve, though single readings can be large; an effect the other way counts as inactive or inconclusive.

SMILES	TRPML1 agonist	TRPML1 blocker	RGS4 inh	A-T KAP1 phos	TRPV1 ag	TRPV1 potentiator
C=CCn1c(SCC(=O)Nc2ccc(N3CCOCC3)cc2)nnc1-c1ccco1	0	47	-2%	25µM*	-1	5
CC(C)C(C(=O)N1CCN(C(=O)OC(C)(C)C)CC1)n1cc(-c2cn([C@@H](C)C(=O)N3CCN(C(=O)OC(C)(C)C)CC3)nn2)nn1 (stereo partly specified)	x	x	x	-19%	-6	-14
O=C(Nc1ccc(F)cc1)c1oc2ccccc2c1NC(=O)C1CC1	2	9	0%[56.9 µM]	4%	82*	-11
CCCCCCCCc1ccc(-c2ccc(C(=O)O)cc2)cc1	x	x	21µM*	x	x	x
Cc1cc(C)cc(NC(=O)CN2CCN(c3ccccc3)CC2)c1	5	3	-14%	10µM*	1	19
COc1cc(/C=C(/C(=O)c2cccs2)c2nc3ccccc3[nH]2)ccc1O	-1	5	-15%	25µM*	3	7
CC(=NNC(=O)c1ccncc1)c1ccc2ccccc2c1O	79*	-21	-10%	x	x	x
CN(C)c1ccc(C(=O)/C=C/c2cccnc2)cc1	x	x	29%	5%	-2	27
N#Cc1ccsc1NC(=O)c1ccccn1	-1	11	9%	-2%	10	-2
O=C(Nc1cccnc1)c1ccc(-c2ccccc2)cc1	0	5	-41%	23%	87*	-2
CC(C)CC1Nc2ncnc(N3CCOCC3)c2N(Cc2ccc(Br)cc2)C1=O (stereo unspecified)	0	-7	-23%	-1%	u	16
CCNC(=S)NCc1ccc(Cl)cc1	-1	3	-10%	x	x	x
CC(C)n1ncc2c(C(=O)Nc3ccc(S(N)(=O)=O)cc3)cc(C3CC3)nc21	4	-7	1%	12%	81*	-6
CC(C)N(C(=O)Nc1ccc2nsnc2c1)C(C)C	4	-11	u	32µM*	6	9
Cc1cc(C)n(Cc2ccc(Cl)cc2Cl)c(=O)c1S(=O)(=O)c1ccccc1	71*	-3	-17%	12%	0	-11
CC(=O)N=c1nc(-c2ccccc2)n(-c2ccccc2)s1	-1	x	-39%	x	x	x
CC1CN(Cc2ccccc2)C(=S)N(c2ccccc2)C1=O (stereo unspecified)	1	-12	-12%	x	x	x
O=C(N/N=C/c1cccnc1)c1ccc2c(c1)OCO2	0	15	-10%	-5%	90*	-36
CCNc1nc(Sc2ccc(C)cc2)cc(C(F)(F)F)n1	0	-8	-13%	32µM*	3	-6
CC(C)c1ccc(NCCC(=O)c2cccs2)cc1	0	-22	11%	-8%	90*	0
CCOC(=O)C1=C(C)N(C)C(=O)NC1c1cccc2ccccc12 (stereo unspecified)	2	-14	-31%[56.9 µM]	-8%	0	-2
Cc1cc(C)c(C)c(/C=C(/C#N)C(N)=S)c1C	0	6	-18%	27%	-4	-5
Cc1cc(C)cc(NC(=S)N(CCN(C)C)C(C)c2cccnc2)c1 (stereo unspecified)	2	5	14%	1%	-1	0
N=c1c(C(=O)NC2CCCC2)cc2c(=O)n3ccccc3nc2n1CC1CCCO1 (stereo unspecified)	0	-4	-12%	2%	3	-4
CN(Cc1cccc([N+](=O)[O-])c1)Cc1cccc2ccccc12	-1	-8	36%	5%	1	-5
SMILES	TRPML1 agonist	TRPML1 blocker	RGS4 inh	A-T KAP1 phos	TRPV1 ag	TRPV1 potentiator
COC(=O)[C@]1(Cc2ccccc2)N[C@H](CN(C)S(=O)(=O)c2ccc(C(C)(C)C)cc2)[C@@H]2C(=O)N(C)C(=O)[C@@H]21	-1	1	-14%	5%	x	x
CN(C)c1ccc(/C=C/c2ccc3cc(F)ccc3n2)cc1	19	x	x	x	x	x
O=C1c2ccccc2-c2onc3ccc(NCc4ccco4)c1c23	21	-15	u	22µM*	14	5
Cc1ccc(O)c(C(=O)/C=C/c2ccc3c(c2)OCCO3)c1	1	26	-10%	34%	8	-2
c1ccc(N2N=C(c3cccs3)CC2c2ccco2)cc1 (stereo unspecified)	4	20	18%	28µM*	6	26
CCOC(=O)c1cnc2ccc(C)cc2c1N(C)Cc1ccccc1	6	70	-14%[56.9 µM]	22µM*	u	-3
COc1ccc(C2NC(=S)NC3=C2N2CCC3CC2)cc1 (stereo unspecified)	0	-7	-3%	2.5µM*	-1	22
Cc1ccc2c(c1)nnn2C1CCN(C(=O)NCc2ccccc2)CC1	-1	-9	-2%	6%	89*	-13
CC(=O)c1cccc(NC(=O)NC2CCCc3ccccc32)c1 (stereo unspecified)	1	-3	25%	1%	83*	4
Cc1cccc(NC2SC(=O)N(CC(=O)O)C2=O)c1 (stereo unspecified)	0	-27	-4%	-1%	3	-1
COc1ccc(OC)c(-c2oc3ccccc3c(=O)c2O)c1	0	-15	10%	-1%	5	-8
CCOc1ccc(NCCC#N)cc1	-1	-4	-27%	0%	0	0
Cc1nc(Nc2cccc(F)c2)c2oc3ccccc3c2n1	1	14	-7%	9%	99*	17
O=C(NCC1CC1)C1CCCN(S(=O)(=O)c2ccc(-n3cnnn3)cc2)C1 (stereo unspecified)	0	-7	27%	-1%	-4	4
COc1ccccc1C1CN(c2ccccc2)N=C1c1cccs1 (stereo unspecified)	2	-5	-28%	27%	-1	0
CC1CCCCC12NC(=O)N(CC(=O)Nc1cccnc1Cl)C2=O (stereo unspecified)	1	10	0%	-10%	-1	-10
Cc1noc(/C=C/N(C)C)c1S(=O)(=O)N1CCc2ccccc21	1	3	11%	25µM*	25	-15
CCCCCCc1cc2cc(S(=O)(=O)c3ccc(F)c(Cl)c3)c(=O)oc2cc1O	24	-1	12%	28µM*	u	-21
CCOC(=O)COc1ccc(S(=O)(=O)N2CCN(c3ccccc3)CC2)cc1	1	0	-13%	25µM*	-3	13
N=c1n(CCN2CCCCC2)c2ccccc2n1CC(O)c1ccc(Cl)c(Cl)c1 (stereo unspecified)	0	-10	-8%	0%	16	-8
COc1ccc(OCCCn2ccnc2)cc1	1	33	12%	3.2µM*	-7	11
